Measurements taken from the supplement of paper PMC6555819.

What was measured:
Test in all cases: PBM binding z-score (relative to random genomic background probes); higher = stronger binding; sequences stand for … in GC…GCGATTGACAGCGTAGAATGAAGG
[1] = test system: FXR:RXRa (NR concentration 270 nM, RXRa partner concentration 90 nM)
How it was run: (§1)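 Ligand-free nuclear receptor dimers were bound for 1 h to custom Agilent 4×180K protein-binding microarrays. Detection used antibodies against each partner (one per run). Binding z-scores rest on regression-normalized fluorescence, with random background probes as the reference.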

[2] = test system: LXRa:RXRa (NR concentration 270 nM, RXRa partner concentration 90 nM)
How it was run: as §1

[3] = test system: LXRa homodimer (NR concentration 270 nM)
How it was run: as §1

[4] = test system: LXRb:RXRa (NR concentration 270 nM, RXRa partner concentration 90 nM)
How it was run: as §1

[5] = test system: LXRb homodimer (NR concentration 270 nM)
How it was run: as §1

[6] = test system: PPARa:RXRa (NR concentration 270 nM, RXRa partner concentration 90 nM)
How it was run: as §1

[7] = test system: PPARg:RXRa (NR concentration 180 nM, RXRa partner concentration 90 nM)
How it was run: as §1

[8] = test system: PPARg:RXRa 270nM:90nM, anti-RXR (NR concentration 270 nM, RXRa partner concentration 90 nM)
How it was run: as §1

[9] = test system: PPARg:RXRa 30nM:10nM, anti-RXR (NR concentration 30 nM, RXRa partner concentration 10 nM)
How it was run: as §1

[10] = test system: PPARg:RXRa 90nM:30nM, anti-RXR (NR concentration 90 nM, RXRa partner concentration 30 nM)
How it was run: as §1

[11] = test system: PPARg:RXRa DBDmut IVT, anti-RXR (DBD mutation: RXRa K156A/R161A, NR concentration 270 nM, RXRa partner concentration 90 nM)
How it was run: as §1

[12] = test system: PPARg:RXRa IVT, anti-PPARg (NR concentration 270 nM, RXRa partner concentration 90 nM)
How it was run: as §1

[13] = test system: PPARg DBDmut:RXRa IVT, anti-PPARg (DBD mutation: PPARg1 K132A/R137A, NR concentration 270 nM, RXRa partner concentration 90 nM)
How it was run: as §1

[14] = test system: PPARg DBDmut IVT, anti-PPARg (DBD mutation: PPARg1 K132A/R137A, NR concentration 270 nM)
How it was run: as §1

[15] = test system: PPARg homodimer (NR concentration 180 nM)
How it was run: as §1

[16] = test system: PXR:RXRa (NR concentration 270 nM, RXRa partner concentration 90 nM)
How it was run: as §1

[17] = test system: PXR homodimer (NR concentration 270 nM)
How it was run: as §1

[18] = test system: RARa:RXR (NR concentration 270 nM, RXRa partner concentration 90 nM)
How it was run: as §1

[19] = test system: RARa homodimer (NR concentration 270 nM)
How it was run: as §1

[20] = test system: RARb:RXRa (NR concentration 270 nM, RXRa partner concentration 90 nM)
How it was run: as §1

Row | Sequence | PBM binding z-score [1] | PBM binding z-score [2] | PBM binding z-score [3] | PBM binding z-score [4] | PBM binding z-score [5] | PBM binding z-score [6] | PBM binding z-score [7] | PBM binding z-score [8] | PBM binding z-score [9] | PBM binding z-score [10] | PBM binding z-score [11] | PBM binding z-score [12] | PBM binding z-score [13] | PBM binding z-score [14] | PBM binding z-score [15] | PBM binding z-score [16] | PBM binding z-score [17] | PBM binding z-score [18] | PBM binding z-score [19] | PBM binding z-score [20]
1 | CGTCCAAGGTTAGAGAGGTCAGTGAATGCCGAGT | 2.67 | 3.01 | 1.94 | 2.48 | -0.312 | 3.11 | 0.589 | 1.66 | -0.029 | 0.655 | 0.939 | 1.57 | -1.21 | -1.38 | 2.67 | 4.07 | 7.59 | 3.61 | 1.11 | 3.66
2 | CAAACTAGGTCACCGGAACGTCAAAGTCCGCATG | 4.29 | 3.3 | 0.469 | 2.42 | 0.773 | 5.75 | 8.87 | 7.2 | 4.82 | 6.94 | 8.6 | 8.71 | 3.6 | 1.58 | 2.42 | 1.83 | 0.254 | 2.67 | 0.352 | 4.31
3 | GCTGCTAGGACAGGTTGGTCAGCTAACGGGTACG | -0.662 | -0.909 | -0.343 | -0.926 | -0.654 | -0.661 | 0.0442 | -0.697 | -1.16 | -0.722 | -0.0688 | -0.79 | -1.21 | -0.812 | -0.869 | -0.739 | -0.561 | -0.833 | -0.447 | 0.0113
4 | CCGACTGGGGCAGAAAGGCTACCATACCATCCGG | -0.561 | -0.818 | -0.431 | -0.869 | -1.41 | -0.338 | 0.703 | -0.0777 | -0.705 | -0.612 | 0.897 | 0.918 | -0.746 | -1.37 | -0.0679 | -0.836 | -0.377 | -0.589 | 0.0496 | 0.362
5 | CGTCAGAGTTCAACTAAGGTAACGTAAAGCACGC | 6.8 | 5.7 | 3.39 | 3.95 | 1.39 | 4.78 | 3.46 | 3.98 | 1.19 | 2.53 | 0.228 | 1.32 | 0.422 | 0.416 | 2.24 | 5.76 | 6.21 | 4.1 | 1.3 | 4.73
6 | GATACAGGGCCAAGGCCAGAGTACGCGTATTGAT | -0.68 | -0.832 | -0.782 | -1 | -1.09 | -0.662 | 0.814 | 0.25 | -0.269 | -0.247 | -0.255 | -0.178 | -0.899 | -1.53 | -0.373 | -0.55 | -0.406 | -0.762 | -0.587 | 0.946
7 | CGAACTAGGTCAAGGACAGCGAATCTCCGCACGC | 3.45 | 2.27 | 0.194 | 1.27 | -0.45 | 4.72 | 7.46 | 6.26 | 3.42 | 5.68 | 7.76 | 8.26 | 2.54 | 2.03 | 1.63 | 1.06 | 0.0262 | 1.9 | 0.554 | 3.81
8 | TCATATAGGTAATACAGGTGAAACTCGGCATCTA | 1.07 | 1.41 | 0.63 | 1.14 | 0.362 | 2.28 | 1.85 | 2.56 | 3.88 | 3.33 | 4.14 | 3.73 | 1.2 | 0.856 | 1.01 | 0.879 | 0.269 | 1.17 | 1.3 | 0.809
9 | CGTCAAAGTTTAACTAAGGTAACGTAAAGCACGC | 1.47 | 2.68 | 0.251 | 0.825 | 0.249 | 1.15 | 0.797 | 1.22 | 0.174 | 0.65 | 0.271 | 1.32 | 0.6 | 1.17 | 0.901 | 1.45 | 0.928 | 1.55 | 0.858 | 2.44
10 | ACTATTAGTAGAGACGAGGGCAACCGATAGGTTG | 0.0303 | 0.0981 | 0.152 | -0.117 | 0.12 | 0.455 | 1 | 1.21 | 0.245 | 0.958 | -0.0666 | 0.751 | 1.1 | 0.293 | 0.251 | 0.541 | 0.137 | 0.421 | 0.262 | 0.97
11 | CTCGAAAGGTCGTGCTCAGGTGCGTATACCAAAC | 4.69 | 3.72 | 0.109 | 2.86 | -0.0235 | 4.57 | 1.84 | 3.16 | 0.473 | 2.05 | 0.285 | 1.52 | 0.6 | 0.566 | 0.856 | 3.09 | 0.43 | 3.46 | -0.163 | 3.75
12 | ATCGCTAGGTAAGACTCAGTTCAGTGAAGAACGC | -0.617 | -0.685 | -0.587 | -0.734 | -0.581 | -0.45 | -0.14 | -0.615 | -0.356 | -0.686 | -0.311 | -0.264 | -0.423 | -0.364 | -0.443 | 0.322 | 0.471 | -0.577 | -0.519 | -0.283
13 | TTACCAAGGTGAAAGGTCGTAGATGCACGCCTTG | 3.65 | 3.02 | -0.241 | 2.66 | -0.86 | 5.51 | 8.66 | 8.09 | 7.58 | 8.56 | 2.23 | 5.05 | 1.07 | 0.00894 | 2.17 | 4.04 | 0.0928 | 5.82 | -0.336 | 3.31
14 | CCTAGTTGGTCAGGAGGTCACTCACCGGATATGA | 3.08 | 2.85 | 1.57 | 2.79 | 0.66 | 3.54 | 2.76 | 3.43 | 1.11 | 2.75 | 1.33 | 2.97 | 0.254 | 0.0226 | 3.04 | 3.74 | 0.903 | 3.94 | 2.42 | 3.41
